We go through 69 compounds from ChEMBL document CHEMBL4888484, “Replenishing the malaria drug discovery pipeline: Screening and hit evaluation of the MMV Hit Generation Library 1 (HGL1) against asexual blood stage Plasmodium falciparum ,using a nano luciferase reporter read-out” (2022).

Out of some 4,800 compounds screened, about 410 (8.5%) showed an effect of 50% or more. This excerpt belongs to a sample that is enriched for strong results.

The test system of this experiment is Plasmodium falciparum. The experiment in a line: Confirmatory screen in NF54 pLDH assay, in single point, at 2uM, 72h. The format is functional, Erythrocyte. As to conditions: timepoint 72 hour.
For the compound `Cc1nnc2ccc(S(=O)(=O)N(Cc3ccc(F)cc3)c3cccc(Cl)c3)cn12`, the % Inhibition (in general, the relative decrease from the control value, in per cent) is reported as 14%.

As for `c1ccc(-c2nnc3nc(N4CCOCC4)nc(N4CCOCC4)n23)cc1`, the “% Inhibition” value worked out at 6%.

As for `CC1(C)CCC(Nc2ccc(C(N)=O)nn2)CC1`, the “% Inhibition” value came out at 92%.

In the case of `O=C(CN1CCOCC1)N1CCN(CCCOc2ccccc2)CC1`, the “% Inhibition” value was 9%.

Take `CCCS(=O)(=O)NC1CCC2(CC1)OCCO2`: the “% Inhibition” value was -18%.

For `CCOC(=O)C1CCN(C(=O)c2nc(-c3ccc(N4CCCC4)nc3)no2)CC1`, the “% Inhibition” value is recorded as 12%.

`O=C(Cc1ccc(N(Cc2cccc(F)c2)C(=O)c2cccc(F)c2)cc1)NCCN1CCCCC1`: the “% Inhibition” value is reported as 29%.

`Cn1cc(-c2ccc(Cl)cc2)c2ncn(CC(=O)Nc3cccc(Cl)c3)c(=O)c21`: the “% Inhibition” value is -1%.

With `COc1ccccc1N1CCN(CC(=O)Nc2c3c(nc4ccccc24)N(c2cccc(C)c2)CC3)CC1`, the “% Inhibition” value is given as -24%.

As for `Nc1nccnc1C(=O)Nc1c(-c2ccccc2)ncn1C1CC1`, the “% Inhibition” value came out at 3%.

With `CC(=O)NCCNC(=O)Nc1ccccc1N(C)C1CCCC1`, the “% Inhibition” value came out at -5%.

For `N#Cc1cccc(-c2n[nH]c3c2CN(c2ccc(-c4ccccc4)nn2)CC3)c1`, the “% Inhibition” value is reported as 100%.

As for `O=C(Nc1ccc(N2CCCCCC2)cc1C(=O)O)c1ccc(Cl)cc1`, the “% Inhibition” value was found to be 9%.

As for `CC(C)OC[C@@H](O)CN1CC(C2CCC2)C1`, the “% Inhibition” value is -19%.

Take `O=C(NCC1(Cc2ccccc2)CCC1)N(CCO)C1CC1`: the “% Inhibition” value was found to be -1%.

As to `Cc1ccc(NC(=O)Cn2c(C)cc(=O)c3sccc32)cc1Cl`, the “% Inhibition” value came to -2%.

As for `O=S(=O)(NC1CC(c2ccc(F)c(Cl)c2)C1)C1CC1` (centres undefined), the “% Inhibition” value came out at 7%.

Take `CS(=O)(=O)Nc1nc2ccc(NC(=O)c3cc(-c4ccccc4)nc4ccccc34)cc2s1`: the “% Inhibition” value is 3%.

For the compound `CCC(C#N)(CC)c1nc(-c2cc(N)nc3ccccc23)no1`, the “% Inhibition” value is 8%.

`C[C@@H](CN)N(C)c1ccnc2cc(Br)cnc12`: the “% Inhibition” value stood at 96%.

Consider `CC(=O)Nc1ccc(C)cc1S(=O)(=O)N1CC=C(c2c(C)n(Cc3ccccc3C)c3ccccc23)CC1`, for which the “% Inhibition” value came out at 90%.

Take `Cc1nc(NC(=O)c2ccn(COc3ccc(F)c(Cl)c3)n2)sc1C`: the “% Inhibition” value stood at -8%.

As to `C=C1C(C)C2C(Cc3c[nH]c4ccccc34)NC(=O)C23C(=O)CC(O)C(O)CC(C)C/C=C/C3C1O` (centres undefined), the “% Inhibition” value came to 65%.

On to `COc1cc(=O)c(C(=O)N2CCCCCC2)nn1-c1ccc(F)c(F)c1`, for which the “% Inhibition” value amounted to 10%.

For the compound `Cc1ccc(N(C)CC(=O)N2CCC2)c(Br)c1`, the “% Inhibition” value is on record as -7%.

Regarding `O=C(Nc1ccn(-c2ccccc2)n1)N1CC2CCC(O)CC2C1` (centres undefined), the “% Inhibition” value was determined as -3%.

Consider `O=C(NCC1CCCCC1O)c1cnn2ccncc12` (centres undefined), for which the “% Inhibition” value was -5%.

For `COc1ccc([C@@H]2C(C#N)(C#N)C23C(=O)CC(C)(C)CC3=O)cc1`, the “% Inhibition” value stood at -12%.

In the case of `O=C(N[C@@H](N1CCCCC1)C(Cl)(Cl)Cl)c1ccc(Cl)cc1`, the “% Inhibition” value stood at 0%.

Consider `COc1nc(NC2CCS(=O)(=O)CC2)ncc1F`, for which the “% Inhibition” value is reported as 77%.

As for `Cc1ccc2nc(O)c3nnc(C)n3c2c1`, the “% Inhibition” value came out at 15%.

With `Cc1ccc(-c2c[n+](-c3ccc(OC(F)F)cc3)c3n2CCCCC3)cc1`, the “% Inhibition” value is recorded as 60%.

For the compound `COc1c(Cl)cc(Cl)cc1C#N`, the “% Inhibition” value came to -17%.

As to `CC(C)c1ccc(-c2nc(CN3CCCCC3)cc(CN3CCCCC3)c2O)cc1`, the “% Inhibition” value amounted to 95%.

Turning to `Cc1cc(Br)ccc1CN(C)S(C)(=O)=O`, the “% Inhibition” value is given as -4%.

For the compound `O=C(NCC(N1CCOCC1)C(F)(F)F)C1CC12CCOC2` (centres undefined), the “% Inhibition” value is reported as 14%.

In the case of `CC[C@@H](C(N)=O)N1CCN(Cc2nc(-c3cccs3)no2)CC1`, the “% Inhibition” value was found to be 7%.

Take `Cc1cccc2[nH]cc(CCNC(=O)N3CCC4CCC(C3)N4C)c12` (centres undefined): the “% Inhibition” value is 11%.

Consider `c1cc([C@@H]2CN(Cc3noc(C4CC4)n3)CCO2)cs1`, for which the “% Inhibition” value came to 7%.

For `Cc1nc(CN2C(=O)C(=O)c3cc(Br)ccc32)cs1`, the “% Inhibition” value is 9%.

On to `Cc1nn(Cn2nc(-c3ccc(F)cc3)c(Br)c2-c2ccc(F)cc2)c(C)c1Cl`, for which the “% Inhibition” value is recorded as 6%.

For `CCc1ccsc1CN=C(N)NC1CCCCC1`, the “% Inhibition” value is -9%.

As to `CC(C)C(C(=O)O)N1Cc2c(cc(O)c3c2OC2(C3)C(C)CCC3C(C)(C)C(O)CCC32C)C1=O` (centres undefined), the “% Inhibition” value turned out to be 5%.

`Cc1cc(C)n(C(=O)CNC(=O)c2ccccn2)n1`: the “% Inhibition” value turned out to be 14%.

For `COc1ccc(NC(=O)C2=NN(CC(=O)Nc3cccc(OC)c3)C(=O)CC2)cc1`, the “% Inhibition” value stood at -4%.

For `Cc1cnccc1NCCNC1CCN(c2ccc3c(c2)CCC3)CC1`, the “% Inhibition” value amounted to 77%.

As for `O=C(O)CCCC(=O)NCCc1ccc(Cl)cc1`, the “% Inhibition” value is -19%.

With `COc1ccc(NC(=O)[C@@H]2COCC(=O)N2Cc2ccc(C)cc2)cc1`, the “% Inhibition” value amounted to 7%.

Turning to `COc1cc(-c2nc3ncnn3c(N)c2C#N)cc(OC)c1OC`, the “% Inhibition” value was -17%.

Consider `Brc1ccc(Oc2ncc(CN3CCOCC3)s2)cc1`, for which the “% Inhibition” value stood at 7%.

`COc1cccc(NC(=O)N2CCN(c3nc4ccccc4n(Cc4ccccc4)c3=O)CC2)c1`: the “% Inhibition” value is 0%.

Take `Cc1cccc(N2C(=O)C3CC3C2=O)c1` (centres undefined): the “% Inhibition” value was 8%.

On to `O=S(=O)(c1ccccc1F)C1CNC1`, for which the “% Inhibition” value is given as -18%.

For the compound `CC(C)(C)NC(=O)c1ncc(Br)cc1Br`, the “% Inhibition” value is on record as 5%.

For `COc1cccc2c(N3CC[C@]4(CNC(=O)C4)C3)nccc12`, the “% Inhibition” value was 2%.

As to `O=C(Cc1c(Cl)cccc1Cl)N1CC[C@]2(CCOC2)C1`, the “% Inhibition” value is on record as -19%.

Turning to `CN([C@H]1CCc2nn(CC3CC3)c(=O)n2CC1)S(=O)(=O)c1ccccc1C(F)(F)F`, the “% Inhibition” value is 1%.

With `Clc1cccc(N2CCN(Cc3nc(-c4ccco4)no3)CC2)c1`, the “% Inhibition” value is recorded as -1%.

Turning to `Cc1cc(C)nc(NCCC[C@H]2CCCCO2)n1`, the “% Inhibition” value was found to be -15%.

In the case of `O=C(c1cc2ccccc2[nH]1)N1CCc2sc(Cl)cc2C1`, the “% Inhibition” value was 5%.

`CCNc1nc(C)cc(Nc2ccc(NS(=O)(=O)c3c(C)noc3C)cc2)n1`: the “% Inhibition” value was 100%.

In the case of `COc1ccc(C(=O)Nc2nnc([C@H]3CC(=O)N(c4ccc(C)cc4)C3)o2)cc1OC`, the “% Inhibition” value was -19%.

`COc1ccc(-c2[nH]ncc2C(=O)NCC2CCCCC2)cc1OC`: the “% Inhibition” value stood at 6%.

Take `CCOC(=O)CNc1ccc(F)c(Cl)c1`: the “% Inhibition” value is -3%.

Take `CCn1nccc1CN(C)C(=O)c1cc(S(=O)(=O)N(C)C)c(Cl)cc1Cl`: the “% Inhibition” value is -10%.

For `COc1cc([C@@H]2C=C(c3ccc(Cl)cc3)Nc3ncnn32)ccc1OCc1ccc(Cl)cc1`, the “% Inhibition” value is reported as 4%.

On to `COC(=O)C1C2CCC(C2)C1NC(=O)c1ccncc1` (centres undefined), for which the “% Inhibition” value came to 2%.

As for `Cc1cc(C)cc(-n2cc(C(=O)NCCCc3ccccc3)nn2)c1`, the “% Inhibition” value turned out to be 8%.

Consider `Cc1noc(CCNC(=O)N2CCCCC[C@H]2c2ccc(C)o2)n1`, for which the “% Inhibition” value is given as -1%.
